The supplement of paper PMC3545927
Some of the results follow. The hit rate among all sequences tested is not known here.

Molecular target: furin, P09958
Assay: furin cleavage Z-score vs untreated control; higher = more cleavage, active = 3.5 or more, inactive = 1 or less, 8 variable residues between constant flanks
Outline: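 The cleavage Z-score was derived for purified furin acting on 8-mer peptides held on magnetic beads and fused to a cDNA oligonucleotide. Digests lasted 7.5, 15 or 30 min at 1:10 enzyme:substrate in 50 mM HEPES pH 7.5 with CaCl2 and NaCl. Sequencing counts of released DNA, log-transformed against furin-free reactions, were lowess-adjusted and scaled by median absolute deviation.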

Chain of furin, P09958 (P09958 whole entry): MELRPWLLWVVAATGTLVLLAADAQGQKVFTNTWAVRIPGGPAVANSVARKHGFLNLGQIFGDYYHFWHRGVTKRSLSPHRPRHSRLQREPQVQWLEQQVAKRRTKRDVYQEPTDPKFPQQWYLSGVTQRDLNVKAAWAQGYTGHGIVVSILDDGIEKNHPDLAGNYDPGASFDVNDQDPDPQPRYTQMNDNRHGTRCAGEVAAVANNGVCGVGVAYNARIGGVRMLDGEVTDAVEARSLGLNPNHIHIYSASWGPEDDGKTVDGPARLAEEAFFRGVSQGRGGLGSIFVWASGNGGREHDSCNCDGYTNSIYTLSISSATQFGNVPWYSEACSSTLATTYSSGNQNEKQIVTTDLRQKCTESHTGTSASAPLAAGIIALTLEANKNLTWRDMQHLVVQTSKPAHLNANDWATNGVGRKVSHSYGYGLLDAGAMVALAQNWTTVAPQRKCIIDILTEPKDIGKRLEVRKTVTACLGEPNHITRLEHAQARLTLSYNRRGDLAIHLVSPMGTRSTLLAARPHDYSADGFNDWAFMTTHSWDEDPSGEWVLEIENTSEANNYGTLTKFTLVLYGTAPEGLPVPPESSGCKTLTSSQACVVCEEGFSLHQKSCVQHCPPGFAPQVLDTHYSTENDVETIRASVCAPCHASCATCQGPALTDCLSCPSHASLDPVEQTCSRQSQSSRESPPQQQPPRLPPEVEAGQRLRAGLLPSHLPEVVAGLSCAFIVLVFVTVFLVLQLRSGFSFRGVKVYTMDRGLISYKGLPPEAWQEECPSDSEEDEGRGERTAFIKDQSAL

| Sequence | furin cleavage Z-score (7.5 min) | furin cleavage Z-score (15 min) | furin cleavage Z-score (30 min) |
| --- | --- | --- | --- |
| CAMLECSQHLAGNASASA [HC1685] | -0.00687 (inactive) | -0.291 (inactive) | -0.319 (inactive) |
| CALPAILSPGAGNASASA [HC1102] | -0.355 (inactive) | -0.501 (inactive) | -0.653 (inactive) |
| CATTPNSGSWAGNASASA [HC58] | -0.658 (inactive) | -1.14 (inactive) | -1.83 (inactive) |
| CAMDARHKRGAGNASASA [FS-364] | 6.41 (active) | 8.49 (active) | 7.7 (active) |
| CASADLVVRGAGNASASA [FS-89] | 0.299 (inactive) | -0.542 (inactive) | -0.0754 (inactive) |
| CAMLRRTKRGAGNASASA [FS-691] | -0.133 (inactive) | -0.069 (inactive) | 0.376 (inactive) |
| CASHLRVKRGAGNASASA [FS-1280] | 7.98 (active) | 7.64 (active) | 6.42 (active) |
| CAHFQRVKRGAGNASASA [FS-1335] | 7.42 (active) | 6.93 (active) | 6.76 (active) |
| CAKYGRVKRGAGNASASA [FS-1354] | 0.448 (inactive) | 0.71 (inactive) | 0.194 (inactive) |
| CATTPCSWSWAGNASASA [HC1888] | -2.26 (inactive) | -1.57 (inactive) | 0.135 (inactive) |
| CAWPAPQGSRAGNASASA [HC716] | 1.18 | -0.57 (inactive) | 0.187 (inactive) |
| CANDCPNSSIAGNASASA [HC263] | 0.567 (inactive) | 0.0331 (inactive) | -0.164 (inactive) |
